Assay results as given in PubChem BioAssay (NCATS).
Records with an inconclusive call do not appear. Calls of active or inactive are those of the source. Unless noted, calls follow the shape of the dose curve; as a rule, active = well fitted curve in the direction sought with a large enough effect; inconclusive = small, poorly fitted or top-dose-only effect, or another doubt; inactive = no such curve, though single readings can be large; an effect the other way counts as inactive or inconclusive.

What was measured:
[1] = molecular target: Atrial natriuretic peptide receptor 2 (Homo sapiens) (UniProt P20594); assay: Natriuretic polypeptide receptor (hNpr2) antagonism - Pilot subtype selectivity assay (AID 1347050; calls by dose curve)
Chain of Atrial natriuretic peptide receptor 2 (Homo sapiens) (P20594 whole entry, looked up): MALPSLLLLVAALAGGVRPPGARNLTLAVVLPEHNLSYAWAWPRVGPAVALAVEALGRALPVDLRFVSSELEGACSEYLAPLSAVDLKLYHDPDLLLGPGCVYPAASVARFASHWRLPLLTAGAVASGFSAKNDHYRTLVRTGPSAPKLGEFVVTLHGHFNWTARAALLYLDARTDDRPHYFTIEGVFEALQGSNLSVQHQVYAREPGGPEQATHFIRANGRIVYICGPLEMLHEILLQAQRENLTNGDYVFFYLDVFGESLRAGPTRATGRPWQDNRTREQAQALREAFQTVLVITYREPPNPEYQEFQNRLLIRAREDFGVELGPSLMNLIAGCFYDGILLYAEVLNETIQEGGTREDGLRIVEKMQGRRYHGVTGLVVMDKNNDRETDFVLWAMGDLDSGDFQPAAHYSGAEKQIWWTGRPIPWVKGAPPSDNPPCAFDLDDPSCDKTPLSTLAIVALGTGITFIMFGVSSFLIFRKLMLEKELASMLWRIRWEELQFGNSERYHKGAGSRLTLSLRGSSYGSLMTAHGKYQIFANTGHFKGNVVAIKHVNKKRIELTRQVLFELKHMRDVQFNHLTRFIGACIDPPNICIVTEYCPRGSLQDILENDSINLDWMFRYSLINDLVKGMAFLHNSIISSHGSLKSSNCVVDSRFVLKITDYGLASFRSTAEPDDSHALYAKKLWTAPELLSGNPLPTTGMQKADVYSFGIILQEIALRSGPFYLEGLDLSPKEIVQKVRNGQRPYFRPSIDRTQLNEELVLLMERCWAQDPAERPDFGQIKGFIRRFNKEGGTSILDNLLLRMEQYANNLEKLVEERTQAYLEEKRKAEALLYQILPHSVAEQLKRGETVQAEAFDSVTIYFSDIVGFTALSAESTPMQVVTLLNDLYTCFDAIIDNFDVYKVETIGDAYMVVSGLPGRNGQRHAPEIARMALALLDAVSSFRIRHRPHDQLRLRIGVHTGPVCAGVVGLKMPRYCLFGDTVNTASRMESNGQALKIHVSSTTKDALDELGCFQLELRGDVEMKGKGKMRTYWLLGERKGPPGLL
Summary of the method: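 cGMP-sensor HEK293/hNpr2 cells; 2% GloSensor reagent 2 h RT; compounds 30 min; baseline luminescence read; 1 nM hNppC agonist 20 min RT; final luminescence read by CCD camera. Antagonism = reduced post-agonist signal.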

[2] = NS1 protein of Zika virus - qHTS assay to identify small molecule inhibitors in human HEK 293 cells (AID 1347053); also: series mostly up to about 46 µM; nearly all actives have a fitted effect of over 55% in size
Summary of the method: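 Inhibition of NS1 expression was scored in HEK 293 cells given compound 1 h ahead of MR766 virus (MOI = 0.5). Following 24 h at 37 C, two anti-NS1 antibodies generated a TR-FRET signal, scaled between uninfected and infected controls.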

[3] = molecular target: T1, Tyrosine-protein phosphatase non-receptor type substrate 1 (Homo sapiens) + Leukocyte surface antigen CD47 (Homo sapiens) (UniProt P78324+Q08722); assay: CD47-SIRPalpha protein protein interaction - LANCE assay qHTS validation (AID 1347057; active = well fitted curve in the direction sought with a large enough effect in the signal ratio, with a control signal flat, not every such curve was filed as active; the % refers to the signal ratio; also: series mostly up to about 38 µM)
T1 sequence (P78324 whole entry, looked up): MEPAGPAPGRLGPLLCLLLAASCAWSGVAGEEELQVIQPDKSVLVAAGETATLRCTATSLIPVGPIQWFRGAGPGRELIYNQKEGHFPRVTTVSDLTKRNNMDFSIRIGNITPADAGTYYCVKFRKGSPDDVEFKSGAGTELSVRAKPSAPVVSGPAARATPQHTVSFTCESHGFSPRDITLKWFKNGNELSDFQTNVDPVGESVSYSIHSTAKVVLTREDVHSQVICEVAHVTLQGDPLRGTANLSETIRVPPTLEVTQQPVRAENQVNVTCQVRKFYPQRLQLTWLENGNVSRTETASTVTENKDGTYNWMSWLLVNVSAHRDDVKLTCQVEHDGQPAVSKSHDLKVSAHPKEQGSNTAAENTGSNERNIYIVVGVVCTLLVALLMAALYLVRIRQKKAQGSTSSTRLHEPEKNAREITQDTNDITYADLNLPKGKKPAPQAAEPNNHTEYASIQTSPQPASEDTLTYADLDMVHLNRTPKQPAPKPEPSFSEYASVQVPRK
T1 sequence (Q08722 whole entry, looked up): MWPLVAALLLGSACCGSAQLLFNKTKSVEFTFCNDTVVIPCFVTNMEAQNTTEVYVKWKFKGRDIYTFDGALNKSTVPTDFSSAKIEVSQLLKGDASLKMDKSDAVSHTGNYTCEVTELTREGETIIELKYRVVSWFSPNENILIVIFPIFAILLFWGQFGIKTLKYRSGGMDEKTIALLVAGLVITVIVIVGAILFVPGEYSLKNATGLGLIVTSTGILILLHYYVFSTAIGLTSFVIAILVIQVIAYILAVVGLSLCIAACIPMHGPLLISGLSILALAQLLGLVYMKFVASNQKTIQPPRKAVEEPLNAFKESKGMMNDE
Summary of the method: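 First, His-tagged CD47 and Eu-labelled anti-His antibody met the compound for 30 min; next, site-specifically biotinylated SIRPalpha was added for 30 min; finally streptavidin-APC was added before reading the TR-FRET ratio.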

[4] = molecular target: T1, Tyrosine-protein phosphatase non-receptor type substrate 1 (Homo sapiens) + Leukocyte surface antigen CD47 (Homo sapiens); assay: CD47-SIRPalpha protein protein interaction - HTRF assay qHTS validation (AID 1347058; active = well fitted curve in the direction sought with a large enough effect in the signal ratio, not every such curve was filed as active; the % refers to the signal ratio; also: series mostly up to about 38 µM)
Summary of the method: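 TR-FRET read (Ch1/Ch2 ratio) of soluble extracellular CD47 and Avi-biotinylated SIRPalpha domains in PBS pH 7.4 with 0.05% IGEPAL; 7-point compound titration. Sequential 30 min room-temperature steps; non-biotinylated SIRPalpha as control inhibitor.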

[5] = molecular target: T1, Tyrosine-protein phosphatase non-receptor type substrate 1 (Homo sapiens) + Leukocyte surface antigen CD47 (Homo sapiens); assay: CD47-SIRPalpha protein protein interaction - Alpha assay qHTS validation (AID 1347059);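 also: bead proximity luminescence from CD47 binding SIRPalpha after compound preincubation with SIRPalpha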
Summary of the method: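 Soluble extracellular domains: Avi-tag biotinylated SIRPalpha (25 nM) preincubated 30 min RT with compound, then 6His-CD47 (12.5 nM) 30 min; Ni-NTA acceptor and streptavidin donor beads (10 ug/mL) 30 min, AlphaScreen read. PBS pH 7.4, 0.05% IGEPAL.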

[6] = molecular target: Parathyroid hormone/parathyroid hormone-related peptide receptor (Homo sapiens) (UniProt Q03431); assay: qHTS for PTHR1 Agonists: Optimization Screen against the NCGC LOPAC library (AID 1347079);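 also: GloSensor cAMP luminescence in HEK-293 GP2 cells expressing human PTHR1 with IBMX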
Chain of Parathyroid hormone/parathyroid hormone-related peptide receptor (Homo sapiens) (Q03431 whole entry, looked up): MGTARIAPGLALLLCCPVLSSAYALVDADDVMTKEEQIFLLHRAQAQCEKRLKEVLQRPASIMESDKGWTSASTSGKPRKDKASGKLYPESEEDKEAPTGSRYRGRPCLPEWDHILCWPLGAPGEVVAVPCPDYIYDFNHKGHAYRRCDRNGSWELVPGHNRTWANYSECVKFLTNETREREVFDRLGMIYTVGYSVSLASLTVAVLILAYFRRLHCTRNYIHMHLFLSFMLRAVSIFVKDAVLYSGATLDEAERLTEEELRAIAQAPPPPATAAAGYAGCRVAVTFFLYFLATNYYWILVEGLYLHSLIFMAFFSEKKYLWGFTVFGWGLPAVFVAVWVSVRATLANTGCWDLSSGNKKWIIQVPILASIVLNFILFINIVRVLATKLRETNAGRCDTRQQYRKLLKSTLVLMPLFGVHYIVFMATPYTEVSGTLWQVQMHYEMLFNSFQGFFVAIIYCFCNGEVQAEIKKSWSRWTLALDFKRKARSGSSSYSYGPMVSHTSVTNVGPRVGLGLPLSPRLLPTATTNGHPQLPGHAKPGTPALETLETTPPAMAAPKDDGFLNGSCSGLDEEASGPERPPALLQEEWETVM
Summary of the method: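 Compounds were tested across a qHTS titration. PTHR1-expressing GP2 cells report cAMP rises via GloSensor luminescence after 1 hr compound exposure at 37C with IBMX present.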

Measured: Potency

CCCN(CC1CC1)c1nc(C)nc(Nc2c(Cl)cc(Cl)cc2Cl)c1Cl
inactive: [1] | [2] | [3] | [4] | [5]

CC(C)CC(NP(=O)(O)O[C@@H]1O[C@@H](C)[C@H](O)[C@@H](O)[C@H]1O)C(=O)NC(Cc1c[nH]c2ccccc12)C(=O)O (stereo partly specified)
inactive: [1] | [2] | [3] | [4] | [5] | [6]

Cn1c(=O)c2[nH]c(-c3ccccc3)nc2n(C)c1=O
inactive: [1] | [2]

C=CC(C)=C[C@@]1(C)SC(=O)C(C)=C1O
inactive: [1] | [2] | [3] | [4] | [5]

O=C(O)CC[C@@H](C(=O)O)N1C(=O)c2ccccc2C1=O
inactive: [1] | [2] | [3] | [4] | [5]

O=C(CCCCCN1CCN(c2ccccc2-c2ccccc2)CC1)NC1CCCc2ccccc21 (stereo unspecified)
inactive: [1] | [2] | [3] | [4] | [5]

CCCn1c(=O)c2[nH]c(-c3ccc(OCC(=O)NCCN)cc3)nc2n(CCC)c1=O
inactive: [1]

C[N+]1(C)CCC(OC(=O)C(c2ccccc2)c2ccccc2)CC1
inactive: [1] | [2] | [3] | [4] | [5] | [6]

NCCSSCCN
inactive: [1] | [2] | [3] | [4] | [5] | [6]

O=C(O)c1cc(=O)c2ccccc2[nH]1
inactive: [1] | [2] | [3] | [4] | [5] | [6]

Cn1cc(C2=C(c3ccc(Cl)cc3Cl)C(=O)NC2=O)c2ccccc21
inactive: [1] | [2] | [3] | [4] | [5] | [6]

NCC1OC(O[C@H]2[C@H](O)[C@@H](OC3C(O)C(N)CC(N)C3OC3OC(CO)C(O)C(O)C3N)O[C@@H]2CO)C(N)C(O)C1O (stereo partly specified)
inactive: [1] | [2] | [3] | [4] | [5] | [6]

OC[C@H]1O[C@@H](n2cnc3c(NC4CCCCC4)ncnc32)[C@H](O)[C@@H]1O
inactive: [1] | [2] | [3] | [4] | [5] | [6]

Nc1ncnc2c1ncn2[C@@H]1O[C@H](COP(=O)(O)CP(=O)(O)OP(=O)(O)O)[C@@H](O)[C@H]1O
inactive: [1] | [2] | [3] | [4] | [5] | [6]

CC(C)(C=O)Cc1cc(C(C)(C)C)c(O)c(C(C)(C)C)c1
inactive: [1] | [2] | [3] | [4] | [5] | [6]

C[N+](C)(C)CCOP(=O)(O)OP(=O)([O-])OC[C@H]1O[C@@H](n2ccc(N)nc2=O)[C@H](O)[C@@H]1O
inactive: [1] | [2] | [3] | [4] | [5] | [6]

O=C1NC(=O)/C(=C/c2ccc(-c3ccc(F)cc3O)o2)S1
inactive: [1] | [2] | [3] | [4] | [5] | [6]

CC(C)NC[C@@H](O)c1ccc(O)c(O)c1
inactive: [1] | [2] | [3] | [5] | [6]

CCCCC#Cc1nc(NC)c2ncn([C@@H]3O[C@H](CO)[C@@H](O)[C@H]3O)c2n1
inactive: [1] | [2] | [4] | [5] | [6]

COc1cccc(OC)c1OCCNCC1COc2ccccc2O1 (stereo unspecified)
inactive: [1] | [2] | [3] | [5] | [6]

O=c1[nH]c2cc(C(F)(F)F)ccc2n1-c1cc(C(F)(F)F)ccc1O
inactive: [1] | [2] | [3] | [4] | [5] | [6]

Nc1ncnc2c1ncn2[C@@H]1O[C@H](COP(=O)(O)OP(=O)(O)OP(=O)(O)OP(=O)(O)OC[C@@H]2O[C@H](n3cnc4c(N)ncnc43)[C@@H](O)[C@H]2O)[C@@H](O)[C@H]1O
inactive: [1] | [2] | [3] | [4] | [5] | [6]

Clc1ccc(N2CCN(Cc3cc4ccccn4n3)CC2)cc1
inactive: [1] | [2] | [3] | [4] | [5] | [6]

NC(=S)c1ccc[n+]([C@@H]2O[C@@H](COP(=O)([O-])OP(=O)(O)OC[C@H]3O[C@@H](n4cnc5c(N)ncnc54)[C@H](OP(=O)(O)O)[C@@H]3O)C(O)C2O)c1 (stereo partly specified)
inactive: [1] | [2] | [3] | [4] | [5] | [6]

Oc1ccccc1O
inactive: [1] | [2] | [6]
